Measured values as given in PubChem BioAssay AID1159580 (chemical genetic matrix, 2015).
Where “and” joins values, the source holds several entries; their conditions need not be identical. Identical values can stand only once. The whole screen tested about 5,500 compounds, of which about 2,000 (36%) were called active. About 18% were inconclusive and are not listed. Cut-off read from the data, not from the text of the source: active = normalized growth mostly below about 0.91 (no sharp cut-off); inconclusive = no clear call, values can overlap the other calls; inactive = mostly above about 0.92. The list shows a part of the results.

Test: chemical genetic growth profiling, strain panel (AID 1159580);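 note: tested at 20 µM; growth read once vehicle control cultures reached saturation at 30 °C; 1 = growth at the plate median or of vehicle wells; lower values mean less growth of the strain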
Conditions: S. cerevisiae deletion strains, growth OD

Measured: normalized growth

CS(=O)(=O)OCCCCOS(C)(=O)=O
active: locus YBR009C, strain hhf1, hits give low values 1.11 [resistant] | locus YJL164C, strain tpk1, hits give low values 1.09 [resistant] | locus YKR001C, strain vps1, hits give low values 0.89 | locus YNR052C, strain pop2, hits give low values 0.908
inactive: locus YAL013W, strain DEP1, hits give low values 0.954 | locus YAL021C, strain ccr4, hits give low values 0.999 | locus YAL026C, strain drs2, hits give low values 1.02 | locus YAL030W, strain snc1, hits give low values 1.03 | locus YBL061C, strain skt5, hits give low values 1.01 | locus YBR021W, strain FUR4, hits give low values 1.01 | locus YBR023C, strain chs3, hits give low values 1.01 | locus YBR171W, strain sec66, hits give low values 1.03 | locus YBR229C, strain ROT2, hits give low values 0.994 | locus YBR231C, strain swc5, hits give low values 0.993 | locus YBR279W, strain paf1, hits give low values 1.01 | locus YCL011C, strain gbp2, hits give low values 1.04 | locus YCL016C, strain dcc1, hits give low values 1.05 | locus YCL029C, strain bik1, hits give low values 0.956 | locus YCL069W, strain vba3, hits give low values 1.03 | locus YCR088W, strain abp1, hits give low values 1.02 | locus YDL005C, strain med2, hits give low values 1.01 | locus YDL035C, strain GPR1, hits give low values 1.02 | locus YDL040C, strain nat1, hits give low values 1 | locus YDL074C, strain BRE1, hits give low values 0.901 | locus YDL101C, strain DUN1, hits give low values 0.948 | locus YDL185W, strain tfp1, hits give low values 0.918 | locus YDL192W, strain arf1, hits give low values 0.942 | locus YDR001C, strain nth1, hits give low values 1.01 | locus YDR069C, strain doa4, hits give low values 1.02 | locus YDR101C, strain arx1, hits give low values 0.961 | locus YDR137W, strain rgp1, hits give low values 1.03 | locus YDR159W, strain sac3, hits give low values 0.996 | locus YDR162C, strain NBP2, hits give low values 0.961 | locus YDR195W, strain ref2 0.973 | locus YDR297W, strain sur2, hits give low values 1.05 | locus YDR318W, strain mcm21, hits give low values 0.962 | locus YDR334W, strain swr1, hits give low values 1.01 | locus YDR335W, strain msn5, hits give low values 1.04 | locus YDR388W, hits give low values 0.963 | locus YDR392W, strain spt3, hits give low values 1.04 | locus YDR502C, strain sam2, hits give low values 0.973 | locus YEL003W, strain gim4, hits give low values 1.03 | locus YEL037C, strain rad23, hits give low values 1.02 | locus YEL061C, strain CIN8 (second series), hits give low values 1.01 | locus YEL061C, strain CIN8, hits give low values 0.979 | locus YER015W, strain faa2, hits give low values 0.998 | locus YER016W, strain bim1, hits give low values 1.03 | locus YER110C, hits give low values 0.93 | locus YER111C, strain swi4, hits give low values 1.02 | locus YER155C, strain BEM2 (second series), hits give low values 1.02 | locus YER155C, strain BEM2, hits give low values 1 | locus YER167W, strain BCK2, hits give low values 1.01 | locus YFR010W, strain ubp6, hits give low values 0.996 | locus YGL078C, strain dbp3, hits give low values 0.987 | locus YGL086W, strain mad1, hits give low values 0.954 | locus YGL167C, strain pmr1, hits give low values 1.05 | locus YGL173C, strain kem1, hits give low values 1.01 | locus YGL227W, strain vid30, hits give low values 1.02 | locus YGL240W, strain doc1, hits give low values 1.05 | locus YGL248W, strain PDE1, hits give low values 0.95 | locus YGL253W, strain hxk2, hits give low values 1.03 | locus YGR078C, strain PAC10, hits give low values 0.935 | locus YGR135W, strain pre9, hits give low values 0.934 | locus YGR252W, strain gcn5, hits give low values 0.861 | locus YHR013C, strain ard1, hits give low values 1.09 | locus YHR027C, strain rpn1, hits give low values 1 | locus YHR030C, strain SLT2, hits give low values 0.979 and 1 | locus YHR079C, strain IRE1 (second series), hits give low values 0.952 | locus YHR079C, strain IRE1, hits give low values 0.994 | locus YHR094C, strain hxt1, hits give low values 0.981 | locus YHR129C, strain ARP1, hits give low values 0.969 | locus YHR142W, strain chs7, hits give low values 1.07 | locus YHR200W, strain rpn10, hits give low values 0.948 | locus YIL066C, strain RNR3, hits give low values 1 | locus YIL073C, strain SPO22, hits give low values 0.907 | locus YIL125W, strain kgd1, hits give low values 0.981 | locus YIR030C, strain dcg1, hits give low values 0.962 | locus YJL092W, strain hpr5, hits give low values 1.03 | locus YJL095W, strain BCK1 (second series), hits give low values 1.05 | locus YJL095W, strain BCK1, hits give low values 0.833 and 0.987 | locus YJL115W, strain asf1, hits give low values 1.01 | locus YJL129C, strain trk1, hits give low values 0.999 | locus YJL134W, strain LCB3, hits give low values 0.986 | locus YJL154C, strain vps35, hits give low values 1.02 | locus YJL166W, strain qcr8, hits give low values 1.01 | locus YJL168C, strain set2, hits give low values 0.955 | locus YJL187C, strain SWE1 (second series), hits give low values 0.933 | locus YJL187C, strain SWE1, hits give low values 1.03 | locus YJR043C, strain POL32, hits give low values 1.01 | locus YJR066W, strain TOR1, hits give low values 0.985 | locus YKL009W, strain mrt4, hits give low values 0.967 | locus YKL068W, hits give low values 0.99 | locus YKL085W, strain MDH1 (second series), hits give low values 0.975 | locus YKL085W, strain MDH1, hits give low values 0.975 | locus YKL160W, strain elf1, hits give low values 1.05 | locus YKL190W, strain CNB1, hits give low values 0.977 | locus YKR026C, strain gcn3, hits give low values 1.02 | locus YKR091W, strain srl3, hits give low values 1.03 | locus YLL001W, strain dnm1, hits give low values 1.03 | locus YLL026W, hits give low values 1.03 | locus YLL041C, strain sdh2, hits give low values 1.02 | locus YLR027C, strain aat2, hits give low values 1.04 | locus YLR039C, strain RIC1, hits give low values 0.985 | locus YLR058C, strain SHM2, hits give low values 0.969 | locus YLR102C, strain apc9, hits give low values 0.972 | locus YLR113W, strain HOG1, hits give low values 0.961 | locus YLR221C, strain rsa3, hits give low values 1.07 | locus YLR258W, strain gsy2, hits give low values 1.07 | locus YLR262C, strain YPT6 (second series), hits give low values 1.04 | locus YLR262C, strain YPT6, hits give low values 1.02 | locus YLR268W, strain sec22, hits give low values 0.95 | locus YLR320W, strain mms22, hits give low values 0.999 | locus YLR330W, strain CHS5, hits give low values 0.957 | locus YLR342W, strain FKS1 (second series), hits give low values 1.08 | locus YLR342W, strain FKS1, hits give low values 1.02 | locus YLR357W, strain rsc2, hits give low values 1.05 | locus YLR370C, strain arc18, hits give low values 1.03 | locus YLR371W, strain rom2, hits give low values 0.939 | locus YLR384C, strain iki3, hits give low values 1.01 | locus YLR418C, strain cdc73, hits give low values 0.872 | locus YML016C, strain PPZ1, hits give low values 0.981 | locus YML032C, strain rad52, hits give low values 0.97 | locus YML120C, strain ndi1, hits give low values 1.03 | locus YML124C, strain tub3, hits give low values 0.967 | locus YMR058W, strain fet3, hits give low values 1.01 | locus YMR078C, strain ctf18, hits give low values 0.942 | locus YMR125W, strain sto1, hits give low values 1.03 | locus YMR129W, hits give low values 1.02 | locus YMR205C, strain PFK2, hits give low values 1.01 | locus YMR223W, strain ubp8, hits give low values 0.934 | locus YMR231W, strain pep5, hits give low values 1.02 | locus YMR307W, strain GAS1, hits give low values 0.984 | locus YNL067W, strain RPL9B, hits give low values 0.928 | locus YNL071W, strain lat1, hits give low values 1.01 | locus YNL128W, strain TEP1, hits give low values 0.909 | locus YNL153C, strain GIM3, hits give low values 0.938 | locus YNL183C, strain NPR1, hits give low values 0.932 | locus YNL209W, strain ssb2, hits give low values 1.01 | locus YNL233W, strain BNI4, hits give low values 0.889 | locus YNL248C, strain rpa49, hits give low values 1.06 | locus YNL250W, strain rad50, hits give low values 0.964 | locus YNL271C, strain bni1, hits give low values 0.955 | locus YNL298W, strain CLA4, hits give low values 0.979 | locus YNL307C, strain MCK1, hits give low values 0.963 | locus YNL322C, strain KRE1 (second series), hits give low values 1.04 | locus YNR049C, strain mso1, hits give low values 1.02 | locus YOL006C, strain TOP1, hits give low values 0.696 | locus YOL012C, strain htz1 0.364 | locus YOL147C, strain pex11, hits give low values 0.972 | locus YOR001W, strain rrp6, hits give low values 1.03 | locus YOR061W, strain CKA2, hits give low values 0.987 | locus YOR069W, strain VPS5, hits give low values 0.986 | locus YOR070C, strain gyp1, hits give low values 1.01 | locus YOR080W, strain dia2, hits give low values 1.05 | locus YOR083W, strain WHI5, hits give low values 1.05 | locus YOR106W, strain vam3, hits give low values 1.03 | locus YOR136W, strain idh2, hits give low values 0.977 | locus YOR144C, strain elg1, hits give low values 0.984 | locus YOR184W, strain ser1, hits give low values 0.989 | locus YOR231W, strain MKK1, hits give low values 1 | locus YOR265W, strain rbl2, hits give low values 1.01 | locus YOR270C, strain vph1, hits give low values 1.07 | locus YOR290C, strain snf2, hits give low values 1.06 | locus YOR316C, strain cot1, hits give low values 0.972 | locus YPL051W, strain arl3, hits give low values 1.02 | locus YPL078C, strain atp4, hits give low values 1.02 | locus YPL106C, strain sse1, hits give low values 1.05 | locus YPL240C, strain hsp82, hits give low values 1.02 | locus YPL256C, strain CLN2, hits give low values 0.99 | locus YPR119W, strain clb2, hits give low values 0.951 | locus YPR141C, strain kar3, hits give low values 0.957 | locus YPR163C, strain tif3, hits give low values 0.962 | locus YPR167C, strain met16, hits give low values 0.975 | strain wtn01, hits give low values 0.953
